PubChem BioAssay (NCI)
Compounds without any hit were thinned out: in the full panel of roughly 83,000, 20% have a hit.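 Compound tested at a single concentration for 48 hours in 96-well plates; a percent growth value below 10 was scored as active.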 Unmarked numbers belong to inactive results. Activity calls are given as the source filed them.

Tests used:
Test in all cases: NCI-60 one-dose screen, 48 h (100 = growth as untreated, 0 = no growth, -100 = all killed)
Conditions in all cases: 10 µM unless noted
DU-145 prostate = system: DU-145 prostate
K-562 leukemia = system: K-562 leukemia
MALME-3M melanoma = system: MALME-3M melanoma
MDA-MB-231 breast = system: MDA-MB-231 breast
RXF 393 renal = system: RXF 393 renal
SF-268 CNS = system: SF-268 CNS
SF-295 CNS = system: SF-295 CNS
UACC-257 melanoma = system: UACC-257 melanoma
M14 melanoma = system: M14 melanoma
HCT-15 colon = system: HCT-15 colon
HT29 colon = system: HT29 colon
SNB-75 CNS = system: SNB-75 CNS
SNB-19 CNS = system: SNB-19 CNS
U251 CNS = system: U251 CNS
PC-3 prostate = system: PC-3 prostate
SK-MEL-5 melanoma = system: SK-MEL-5 melanoma
UACC-62 melanoma = system: UACC-62 melanoma
LOX IMVI melanoma = system: LOX IMVI melanoma
SK-MEL-28 melanoma = system: SK-MEL-28 melanoma

SMILES | growth (DU-145 prostate) | growth (K-562 leukemia) | growth (MALME-3M melanoma) | growth (MDA-MB-231 breast) | growth (RXF 393 renal) | growth (SF-268 CNS) | growth (SF-295 CNS) | growth (UACC-257 melanoma) | growth (M14 melanoma) | growth (HCT-15 colon) | growth (HT29 colon) | growth (SNB-75 CNS) | growth (SNB-19 CNS) | growth (U251 CNS) | growth (PC-3 prostate) | growth (SK-MEL-5 melanoma) | growth (UACC-62 melanoma) | growth (LOX IMVI melanoma) | growth (SK-MEL-28 melanoma)
Cc1ccc(S(=O)(=O)n2cc(-c3csc(-c4cn(C)c5ncccc45)n3)c3ccccc32)cc1 | 78.3% | 26.7% | 68.5% | 42.6% | 74.3% | 74.1% | 41.9% | 70.8% | 34.2% | 35.8% | 19.3% | 45.8% | 85% | 51.9% | 44.8% | 39.4% | 58.1% | 51.2% | 58.8%
COCCCNc1nc(NC(=O)c2ccc(F)cc2C)cc(-c2cccnc2)n1 | 110% | 104% | 107% | 81.1% | 99.5% | 104% | 104% | 84.1% | 103% | 109% | 105% | 91.7% | 89.9% | 87.6% | 95.9% | 104% | 85.7% | 112% | 107%
COc1cc(-c2c3c(nc4c2c(C)nn4-c2ccccc2)-c2ccccc2C(=O)C3=O)cc(OC)c1OC | 92.2% | 76.9% | 72.4% | 70.9% | 83.3% | 78.9% | 107% | 64.1% | 90% | 85.6% | 44.7% | 138% | 101% | 86.7% | 53.1% | 70.5% | 86.7% | 35.7% | 95%
COc1ccc2nc3cc(Cl)ccc3c(N3CCN(c4nccc(Nc5ccccc5)n4)CC3)c2c1 | 75.2% | 41.5% | 110% | 70.2% | 35% | 61.3% | 78.3% | 82.2% | 60.8% | 33.8% | 54% | 52.8% | 85.2% | 58.5% | 55.9% | 80.4% | 78.9% | 44.3% | 83.5%
O=C1c2cccnc2C(=O)c2c1c(C(=O)OCCN1CCCCC1)c1ccccn21 | -89.7% (active) | -40.9% (active) | -74.3% (active) | -27.9% (active) | -44.5% (active) | -19.8% (active) | -37% (active) | -75% (active) | -20.8% (active) | -48.4% (active) | -9.8% (active) | -63.7% (active) | -31.8% (active) | -29.9% (active) | 9.27% (active) | -97% (active) | -41.2% (active) | -58.6% (active) | -37.9% (active)
COc1cc(/C=N/N(C)C)ccc1O | 110% | 101% | 105% | 93.1% | 105% | 101% | 104% | 89.1% | 108% | 105% | 93.8% | 103% | 99% | 81.8% | 90% | 99.5% | 90.1% | 108% | 114%
O=C(O)c1ccc(=O)[nH]n1 | 135% | 102% | 120% | 103% | 122% | 125% | 109% | 105% | 107% | 101% | 123% | 98.4% | 102% | 109% | 103% | 110% | 98.2% | 96.2% | 109%
COc1cc(OC)c(/C=C/C(=O)c2c(OC)cc(OC)cc2OC)c(OC)c1 | 25.1% | 8.98% (active) | 60.6% | 39.1% | -14.7% (active) | 22.1% | 6.33% (active) | 52.2% | -33.5% (active) | 26% | 3.25% (active) | 13.7% | 32.8% | 14.5% | 42.8% | 1.55% (active) | 7.8% (active) | 10.8% | 21.9%
O=C(NCc1cccc(C(F)(F)F)c1)[C@H](CCC(=O)N1CCN(C2CCCCC2)CC1)N1C(=O)[C@@H](N2C(=O)OC[C@@H]2c2ccccc2)[C@H]1/C(Cl)=C/c1ccccc1 | 60.7% | 31.5% | 47.8% | 33.1% | 52.2% | 31% | 46.5% | 24.9% | 37.9% | 31.8% | 2.23% (active) | 58.5% | 39.4% | 28.1% | 21.7% | -59.5% (active) | 60.3% | 19.9% | 18.6%
C/C(=C(/c1ccc(O)cc1)c1ccc(OCCN2CCCC2)cc1)c1ccccc1 | 78.8% | 2.35% (active) | 8.05% (active) | 49.6% | 42.4% | 63.8% | 44.3% | -29.5% (active) | -53.7% (active) | 34.6% | -10.7% (active) | 46.1% | 73.5% | 35.1% | 48.1% | -65.8% (active) | -29.3% (active) | -50.2% (active) | -40.8% (active)
O=C(COCc1c(-c2ccccc2)no[n+]1[O-])Nc1ccc(C(=O)/C=C/c2ccc3c(c2)OCO3)cc1 | 116% | 92.4% | 123% | 101% | 95.9% | 97.9% | 103% | 93.3% | 109% | 104% | 132% | 120% | 97.3% | 107% | 76.3% | 94.4% | 97.5% | 68.3% | 112%
COc1ccc(-c2csc(NC(=O)CN3CCN(c4cc5c(cc4F)c(=O)c(C(=O)O)cn5C4CC4)CC3)n2)cc1 | 30.2% | 19% | 15.4% | 11.9% | 18.7% | 29.2% | -4.67% (active) | -13.4% (active) | 20.3% | 14.6% | 4.05% (active) | 11.7% | 16.4% | 7.92% (active) | 11.2% | -24.6% (active) | 12.1% | -80% (active) | 39.4%
Oc1ccc2c(=S)cc(-c3ccc(Br)cc3)oc2c1O | 25.5% | 20.7% | 38.3% | 3.73% (active) | 33.4% | 9.4% (active) | 100% | 67.5% | 12.3% | 8.03% (active) | 63.9% | 71.4% | 6.8% (active) | -7.83% (active) | -2.05% (active) | 10.9% | 8.09% (active) | 1.22% (active) | 51.4%
CCN(CC)CCC(=O)c1ccc(OC)c2ccccc12 | 116% | 43.9% | 104% | 110% | 81.8% | 110% | 99.6% | 89.4% | 90.1% | 107% | 109% | 89.1% | 87% | 95.4% | 102% | 107% | 90.6% | 86.8% | 122%
O=c1ccc2cc3ccccc3cc2[nH]1 | 100% | 57.6% | 112% | 101% | 93.7% | 75.5% | 95.4% | 96.5% | 101% | 109% | 101% | 82.2% | 104% | 95.5% | 105% | 80.8% | 66.4% | 102% | 124%
O=C1c2cc3c(cc2-c2c1c1cc(Cl)c(Cl)cc1c(=O)n2C[C@H](O)CO)OCO3 | -14.6% (active) | 7.53% (active) | -37.4% (active) | 0.134% (active) | -69% (active) | -2.79% (active) | -47% (active) | -52.9% (active) | -16.3% (active) | 1.28% (active) | -38.8% (active) | -31.4% (active) | -6.61% (active) | -63.4% (active) | 5.35% (active) | -84.8% (active) | -66.8% (active) | -70.9% (active) | 0.507% (active)
